Compound activity: PubChem, National Center for Advancing Translational Sciences (NCATS)
Sfp PPTase inh: qHTS Assay for Inhibitors of Bacillus subtilis Sfp phosphopantetheinyl transferase (PPTase) | Biochemical Sfp PPTase activity, qHTS | Potency, µM, for the others: largest response in the series, negative = inhibition, usual class: inhibitors | 310,000 tested, 3.5% active;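 also: the enzyme is Sfp with the accession as filed and its product quenches rhodamine fluorescence; potency is read from the fitted curve at half-maximal effect; 0% = enzyme reaction without inhibitor and -100% = no enzyme wells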
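With Hepes-Na pH 7.6 buffer containing 10 mM MgCl2, Sfp (15 nM) modified BHQ-2-YbbR (12.5 uM) using rhodamine-CoA (5 uM). Two reads 30 minutes apart at 525/598 nm yielded each well's rate.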
VDR inhibitor: Inhibitors of the vitamin D receptor (VDR): qHTS | Vitamin D3 receptor (Homo sapiens), P11473 | VDR-SRC2-3 peptide fluorescence polarization, 2 h | Potency, µM, for inactives: max response, negative = inhibition, actives largely listed as inhibitors | 400,000 tested, 0.93% active; also: potency is read from the fitted curve at half-maximal effect
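Fluorescence polarization assay measuring small-molecule disruption of VDR binding to the coregulator peptide SRC2-3. Compounds were pin-transferred (23 nl) into the reagent mix and incubated 2 h at room temperature before reading.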
PLK1 PBD block: qHTS for Inhibitors of PLK1-PDB (polo-like kinase 1 - polo-box domain): Primary Screen | Plk1 PBD binding of FITC phosphopeptide, fluorescence polarization | AID 720504, 2013 | 360,000 tested, 2.8% active | Potency, µM, without a hit: max response, negative = inhibition, most hits filed as inhibitors; also: potency is read from the fitted curve at half-maximal effect; series mostly up to about 57 µM; nearly all actives have a fitted effect of over 65% in size
Target sequence (P53350 whole entry, looked up, the tested form may be a part): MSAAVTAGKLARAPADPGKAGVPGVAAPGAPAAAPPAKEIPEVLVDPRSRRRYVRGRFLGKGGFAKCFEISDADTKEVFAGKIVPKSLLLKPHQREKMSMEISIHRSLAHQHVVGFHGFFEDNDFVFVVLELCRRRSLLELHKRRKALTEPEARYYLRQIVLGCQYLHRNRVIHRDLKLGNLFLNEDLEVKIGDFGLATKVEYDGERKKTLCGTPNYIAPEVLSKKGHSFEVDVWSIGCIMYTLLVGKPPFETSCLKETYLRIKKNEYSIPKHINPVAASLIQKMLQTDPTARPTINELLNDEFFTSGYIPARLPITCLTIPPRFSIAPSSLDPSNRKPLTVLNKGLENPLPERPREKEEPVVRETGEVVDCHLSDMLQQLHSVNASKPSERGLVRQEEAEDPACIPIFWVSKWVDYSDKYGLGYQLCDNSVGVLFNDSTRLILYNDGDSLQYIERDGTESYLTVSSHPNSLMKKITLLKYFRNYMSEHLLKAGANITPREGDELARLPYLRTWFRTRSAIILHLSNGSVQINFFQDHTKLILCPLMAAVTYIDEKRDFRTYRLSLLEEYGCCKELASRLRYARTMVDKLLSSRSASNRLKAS
Mm-Cpn inhibitor: Inhibitors of TCP-1 ring complex (TRiC) of Methanococcus maripaludis (MmCpn): qHTS. AID 504842, 2011. Chaperonin Mm-Cpn (Methanococcus maripaludis). Potency, µM (highest dose often 76.9 µM), without a hit: at the top dose activity, negative = inhibition, most hits filed as inhibitors. purified Mm-Cpn ATPase, ADP Transcreener TR-FRET. 330,000 tested, 0.031% active; also: potency is read from the fitted curve at half-maximal effect; nearly all actives have a fitted effect of over 80% in size
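Compound-treated chaperonin, 25 nM final, turns over 10 uM ATP at 37°C for 30 min following a 10 min preincubation; ADP generated competes with ADP-d2 for Eu-cryptate antibody, lowering FRET.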
G9a block: qHTS Assay for Inhibitors of Histone Lysine Methyltransferase G9a; Histone-lysine N-methyltransferase EHMT2 (Homo sapiens), Q96KQ7; G9a H3K9 monomethylation, AlphaScreen, 2 h; Potency, µM (series often up to 102 µM), without a hit: top-dose activity, negative = inhibition, most hits filed as inhibitors; 350,000 tested, 8.8% active; also: potency is read from the fitted curve at half-maximal effect; nearly all actives have a fitted effect of over 75% in size
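AlphaScreen read-out: biotin-H3K9 peptide (500 nM) methylation by 20 nM enzyme with 20 uM SAM, 2 h at room temperature after 15 min compound preincubation; anti-monomethyl H3K9 antibody plus donor/acceptor beads, 10 min dark.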
CCT modulator: High-Throughput Screening for Modulators of Cytosolic Chaperonin Activity. purified chaperonin ATPase assay, HTRF ADP detection, 30 min. activity change, % (no concentration beside the values), hits read low. 360,000 tested, 0.3% active. AID 651819, 2012; in the data active = activity change below about -30%
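TRiC (40 or 20 nM final, by batch activity) in 30 mM Tris pH 7.4, 100 mM KCl, 5 mM MgCl2, 1 mM DTT was treated with compound at 76 uM single dose, then 10 uM ATP, 30 min at 37 °C. ADP was read by HTRF Transcreener.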
Numbers without * were called inactive; ? = inconclusive; · = no result given; [ ] = dose if it differs, or a comment. Shown are actives, neighbours in structure and some others; about 10% of the full set was active somewhere. Unless noted, calls follow the shape of the dose curve; as a rule, active = well fitted curve in the direction sought with a large enough effect; inconclusive = small, poorly fitted or top-dose-only effect, or another doubt; inactive = no such curve, though single readings can be large; an effect the other way counts as inactive or inconclusive. Unless noted, % is scaled to controls: 0 for no effect and ±100 for the full control effect.

SMILES | Sfp PPTase inh | VDR inhibitor | PLK1 PBD block | Mm-Cpn inhibitor | G9a block | CCT modulator
c1ccc2c(c1)Cc1cc3cc4c(cc3nc1-2)OCO4 | -17% | · | · | · | · | ·
COc1ccccc1NCc1cc(=O)oc2c(C)c(O)ccc12 | -9% | -7% | -7% | -2% | ? | -1
Cc1cc(C)c(NC(=O)Cn2nnc(-c3nc(-c4ccccc4)no3)c2N)c(C)c1 | · | 11% | · | · | ? | ·
COc1ccccc1NC(=S)NNC(=O)c1ccc(Cl)cc1Cl | 14% | -4% | -20% | -1% | 20µM* | 0
O=C(CN1CCSCC1)N/N=C/c1ccccc1F | -30% | -9% | -9% | -1% | 1%[12.7 µM] | -5
CCOc1ccc(CCNC(=O)c2nn(C)c3c2CSc2ccccc2-3)cc1 | · | 3% | · | · | -34%[59 µM] | ·
CCOC(=O)c1cc(C#N)c(SCC(=O)c2cc(C#N)c(SC)nc2C)[nH]c1=O | 32µM* | ? | ? | -6% | 50µM* | -5
NC(C(=O)O)c1ccc(O)cc1 (configuration not stated) | 4% | -2% | · | · | -27%[12.7 µM] | ·
COc1ccc(CNc2nc3ccccc3n2CCN2CCOCC2)cc1 | 13% | -19% | -14% | 0% | 7%[59 µM] | -45*
Cc1cc(C(=O)Nc2cccc3c2O[C@@H](CN(C)S(=O)(=O)c2ccccc2)[C@H](C)CN([C@@H](C)CO)C3=O)n(C)n1 | · | -20% | -4% | -1% | · | -3
CCC(=O)Nc1nc2ccccc2n1CCN(CC)CC | -2% | -13% | -9% | 2% | 20µM* | -3
Cc1ccc(OCCCCNC2CCCC(C)C2C)c(C)c1 (configuration not stated) | ? | 34% | -7% | 2% | 13µM* | 2
CC(C)(C)c1ccc2c(c1)OC(C(=O)N/N=C\c1ccc[nH]1)CO2 (configuration not stated) | 9% | 0% | -4% | -2% | 50µM* | -2
CCC(C)NC(=O)c1cn(-c2cccc(C)n2)cn1 (configuration not stated) | 12% | 5% | 2% | 0% | 36%[0.501 µM] | 0
N#CC1=C(N)SC(N)=C(C#N)C1C1C=CCCC1 (configuration not stated) | 40µM* | -17% | -9% | -2% | ? | -2
Cc1ccccc1-c1nnc(SCC(=O)N2CCCc3ccccc32)o1 | · | 2% | · | · | 4%[59 µM] | ·
Clc1ccc(-c2ccc(C=Nc3ccc(N4CCOCC4)cc3)o2)c(Cl)c1 | -8% | -16% | -7% | 1% | 35µM* | 2
CC(=O)N1CC2(CC2)CC1c1ccccc1 (configuration not stated) | 17% | · | · | · | · | ·
CC(C)CCOc1ccc(C(=O)CCNC(C)C(=O)O)cc1 (configuration not stated) | -10% | · | · | -1% | 5.6µM* | ·
O=C(CSc1nc2ccccc2s1)Nc1cc(C(=O)O)cc(C(=O)O)c1 | 56µM* | -16% | ? | -3% | 25µM* | 0
CC(=O)Nc1ccc(C)cc1-c1nc2ccccc2n(CC(=O)c2ccc(C)c(C)c2)c1=O | · | 2% | · | · | -8%[59 µM] | ·
CCOc1cc2c(cc1OC)C(c1cccc([N+](=O)[O-])c1)NCC2 (configuration not stated) | 0% | ? | 4.7µM* | 1% | ? | 1
CCCn1cc(S(=O)(=O)c2cc(C)ccc2C)c(=O)c2cc(F)c(N3CCCCCC3)cc21 | · | -2% | · | · | 7%[59 µM] | ·
CC(=O)c1ccc(S(=O)(=O)Nc2cccc(-n3cnnn3)c2)cc1 | 6% | -4% | ? | -2% | 40µM* | 1
